Assay outcomes from PubChem BioAssay.
SMN2 splice up: SMN2 splice variant enhancement. AID 1458. HEK293 SMN2-luciferase splicing reporter, luminescence, 30-36 h. Potency, µM (series often up to 46.1 µM), without a hit: at the highest dose activity change, positive = activation, hits mostly activators. 210,000 compounds, 2.8% hits; also: % of control where 0% means no effect; nearly all actives have a fitted effect of over 55% in size
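qHTS luciferase splicing reporter: luminescence rises when SMN2 exon 7 is included in transfected HEK293 cells. Compound exposure lasted 30-36 h at 37C, with 4.5 mM final sodium butyrate as control, followed by a ONE-Glo read.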
FLuc modulator: counter-screen for miR-21 project: firefly luciferase inhibitors or activators; P08659; purified FLuc, Km substrates, luminescence inhibition; Potency, µM (series often up to 57.5 µM), without a hit: at the highest dose activity change, negative = inhibition, actives largely listed as inhibitors; 360,000 compounds, 6.9% hits; AID 588342;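 also: plate controls were vehicle for no effect and reference inhibitor for full effect; nearly all actives have a fitted effect of over 55% in size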
Target sequence (P08659 whole entry, looked up): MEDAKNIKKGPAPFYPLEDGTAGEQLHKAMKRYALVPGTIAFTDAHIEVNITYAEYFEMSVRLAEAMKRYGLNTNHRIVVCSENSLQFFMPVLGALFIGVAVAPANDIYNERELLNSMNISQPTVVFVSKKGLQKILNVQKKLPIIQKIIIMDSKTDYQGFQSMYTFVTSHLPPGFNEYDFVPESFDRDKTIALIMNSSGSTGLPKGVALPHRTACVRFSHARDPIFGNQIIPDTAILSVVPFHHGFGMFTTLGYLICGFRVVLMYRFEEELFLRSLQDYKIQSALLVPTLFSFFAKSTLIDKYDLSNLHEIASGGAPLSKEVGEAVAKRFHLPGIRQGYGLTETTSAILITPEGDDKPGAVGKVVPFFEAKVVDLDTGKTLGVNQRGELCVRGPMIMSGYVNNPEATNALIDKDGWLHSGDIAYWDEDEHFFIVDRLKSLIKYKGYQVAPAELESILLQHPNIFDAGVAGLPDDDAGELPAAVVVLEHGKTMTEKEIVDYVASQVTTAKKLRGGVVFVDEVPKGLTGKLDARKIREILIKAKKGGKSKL
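Purified P. pyralis luciferase (10nM final) with 10uM D-luciferin and 10uM ATP (Km levels) in 50mM Tris acetate pH 7.5, 10mM Mg acetate, 0.01% Tween-20, 0.05% BSA; qHTS 6-point titration, ~60 µM downward; luminescence read.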
NPC1 promoter act: activators of NPC1 promoter; Potency, µM (top dose mostly 9.22 µM), for inactives: at the top dose activation, most hits filed as activators; 320,000 compounds, 2.4% hits; Huh7 NPC1 promoter luciferase reporter, 24 h; also: % of control where 0% means no effect; nearly all actives have a fitted effect of over 60% in size
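Stable NPC1-promoter luciferase Huh7 line; cpd (DMSO) 24 h, 37 °C, 5% CO2; Amplite luciferase reagent 10 min RT; luminescence readout. qHTS format.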
ELG1 genotoxic: induces genotoxicity in HEK293T cells with luciferase-tagged ELG1 | 330,000 compounds, 1.3% hits | AID 504466 | Potency, µM (doses to about 46 µM), for inactives: at the top dose activity change, positive = activation, hits mostly activators | HEK293T ELG1-luciferase reporter, luminescence, 16 h; also: % of control where 0% means no effect; nearly all actives have a fitted effect of over 60% in size
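Step 1: seed 2,000 HEK293T ELG1-luciferase cells per well. Step 2: add compound or DMSO, incubate 16 hr at 37 °C. Step 3: ONE-Glo, 30 min at room temperature, read luminescence.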
Rab9 prom act: Rab9 promoter activation; Huh7 Rab9 promoter-luciferase reporter, luminescence, 24 h; Potency, µM (titrated, usually from 9.22 µM), for inactives: at the top dose activation, negative = inhibition, most hits filed as activators; 320,000 compounds, 2.8% hits; AID 485297; also: % of control where 0% means no effect; nearly all actives have a fitted effect of over 60% in size
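Huh7 cells stably carrying Rab9 promoter–luciferase reporter, plated 1500 cells/well, compound added after 2 h and incubated 24 h at 37 °C; luciferase luminescence then read after 10 min with detection reagent.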
ELG1 repair inh: ELG1-dependent DNA repair inhibition. HEK293T ELG1-luciferase reporter, luminescence, 16 h; DNA damage induced by 5-fluorouridine. Potency, µM (titrated, usually from 46.1 µM), for inactives: at the highest dose activity change, negative = inhibition, hits mostly inhibitors. 330,000 compounds, 2.3% hits. AID 504467; also: % is scaled to controls: 0 for no effect and ±100 for the full control effect; nearly all actives have a fitted effect of over 55% in size
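Luminescence from the luciferase reporter, measured 30 min after ONE-Glo reagent at room temperature, was the read-out. Beforehand, 2,000 cells per well were exposed for 16 hr at 37 °C to 5-fluorouridine together with compound or vehicle.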
An asterisk follows results filed as active; ? = inconclusive; / = no result shown; [ ] = remark or other dose. Sampled rows, rich in hits. Any-hit rate of the full collection: about 9.3%. Calls follow the shape of the dose curve; as a rule, active = well fitted curve in the direction sought with a large enough effect; inconclusive = small, poorly fitted or top-dose-only effect, or another doubt; inactive = no such curve, though single readings can be large; an effect the other way counts as inactive or inconclusive. Potency is read from the fitted curve at half-maximal effect.

SMILES | SMN2 splice up | FLuc modulator | NPC1 promoter act | ELG1 genotoxic | Rab9 prom act | ELG1 repair inh
Clc1ccc(-c2cn3cccnc3n2)cc1Cl | ? | 17µM* | ? | ? | ? | ?
Cc1nc2ccccc2c(=O)n1/N=C/c1c(O)ccc2ccccc12 | / | 0% | -1% | 11% | -2% | ?
Cc1ccc(NC(=O)c2ccc3c(c2)CCN3S(C)(=O)=O)cc1C | / | 15µM* | 2.5µM* | 9% | 4µM* | -4%
O=C(CCl)Nc1cccc(S(=O)(=O)NC2=NCCCCC2)c1 | / | / | / | -9% | / | ?
COc1ccccc1NC(=O)NCCC1=CCCCC1 | / | ? | -2% | -4% | -1% | -15%
CCn1c2ccccc2c2cc(NC(=O)c3cc(C)on3)ccc21 | -24% | -18% | 0% | -2% | -3% | ?
COCCn1c(C)cc(C(=O)COC(=O)c2ccc3c(c2)NC(=O)CS3)c1C | 7% | 13µM* | 0% | 1% | 1% | ?
CCn1c2c(c(=O)n3ncc(C(=O)Nc4ccc(Cl)cc4C)c13)CN(Cc1ccc(OC)cc1)CC2 | / | -20% | / | / | / | /
CC(=O)N1CCC[C@@]2(CCN(Cc3ccccc3)C2)C1 | -8% | / | / | / | / | /
COc1ccc(CN(CC(O)COCc2ccccc2)S(=O)(=O)c2ccccc2Br)cc1 (stereo unspecified) | / | / | / | -3% | / | ?
CCCCn1c(-c2ccccc2)cnc1SCC(=O)NCCc1ccc(OC)c(OC)c1 | 28% | 17µM* | -2% | 4% | 2% | ?
CCc1cccc(NC(=O)c2cnn(-c3ccccc3)c2C)c1 | / | 2.1µM* | 0.89µM* | 1.8µM* | 2.2µM* | ?
O=C(O)c1ccc(-n2c(-c3cc(C4CC4)[nH]n3)n[nH]c2=S)cc1 | / | -13% | -7% | -2% | 2% | -10%
Cc1ccc2c(c1)N=C(c1ccccc1)CC(C(Cl)Cl)=N2 | / | 8.5µM* | ? | ? | 3.2µM* | ?
Cc1ccccc1OCC(=O)Nc1ccc2oc(=O)ccc2c1 | -19% | 3% | 0% | ? | -1% | 13%
Cc1ccn2cc(-c3cccc(S(=O)(=O)N4CCCCC4)c3)nc2c1 | / | 19µM* | -6% | -5% | -1% | -10%
CC(=O)c1cc2c(cc1NC(=O)CSc1nc3ccccc3[nH]1)OCO2 | / | -1% | 0% | -7% | -1% | ?
CCN(CC)c1ccc(/C=N/NC(=O)c2ccoc2C)c(O)c1 | / | 2.7µM* | ? | 16µM* | -7% | ?
Cc1cccc(NC(=O)NCc2ccc3c(c2)cc(C)n3C)c1 | 2% | -3% | 4% | ? | -4% | -7%
Cc1ccc(-n2cc(CNCCN3CCOC3=O)c(-c3cccc(C)c3)n2)cc1 | / | -16% | -4% | 2% | -3% | -18%
COc1ccc(NC(=O)[C@@H]2CCCN2S(=O)(=O)c2ccccc2F)cc1S(=O)(=O)N1CCCCC1 | / | / | / | -9% | / | 15µM*
COc1ccc(C(=O)Nc2ccccc2C(=O)O)cc1NC(=O)C(c1ccccc1)c1ccccc1 | / | 13µM* | 20% | 4% | 22% | ?
CCOC(=O)c1[nH]c(C)c(C(=O)N2CCN(c3ccc(OC)cc3)CC2)c1C | -28% | 5% | -9% | 0% | -8% | -4%
Cc1ccc2nc(-c3ccc(N4C(=O)CC(N5CCCC(C)C5)C4=O)cc3)sc2c1 (stereo unspecified) | 17% | 15µM* | / | / | / | /
Cc1ccc(N2C(=O)CC(Cc3cc(C)cc(C)c3)C2=O)cc1 (stereo unspecified) | -3% | 2% | -6% | -5% | -5% | 4%
SMILES | SMN2 splice up | FLuc modulator | NPC1 promoter act | ELG1 genotoxic | Rab9 prom act | ELG1 repair inh
CC(=O)Nc1cccc(NC(=O)COc2ccc3c(c2)CCC3)c1 | / | 8.5µM* | 12% | 0% | 17% | ?
COc1ccc(NC(=O)CN2C(=O)NC(C)(C3CC3)C2=O)c(OC)c1 (stereo unspecified) | / | 2% | -3% | 0% | 2% | 16%
COc1ccc(NC(=O)N/C=C/c2ccccc2)cc1 | 16µM* | ? | 2µM* | ? | 3.5µM* | ?
O=C(O)c1cccc(S(=O)(=O)N(Cc2ccccc2)c2ccccc2Cl)c1 | / | 1% | 3% | 1% | -3% | 2%
NC(=O)c1ccc(NC(=O)c2cccc3c2OCCCO3)cc1 | / | 6% | -1% | -4% | -4% | 0%
Cc1ccc(-c2cc(C(=O)NN=C3CCCC3)c3ccccc3n2)cc1 | -12% | 4.3µM* | 0% | 3% | -4% | ?
COC(=O)Nc1ccc(S(=O)(=O)Nc2cnc3ccccc3n2)cc1 | -16% | -13% | -5% | 1% | 0% | -3%
COc1ccc(CC(=O)Nc2ccc(-c3cn4ccc(C)cc4n3)cc2)cc1 | -5% | ? | ? | 21µM* | ? | ?
COc1cc(C(=O)O)ccc1OCC(=O)N1CCOCC1 | -12% | 2% | -3% | -1% | -4% | 0%
O=C1c2[nH]nc(-c3ccccc3O)c2C(c2ccc(F)cc2)N1CC1CCCO1 (stereo unspecified) | 15% | 4% | -1% | -4% | -4% | -10%
Cc1ccc(-n2[nH]c(=O)c(-c3ccccn3)c2C)cc1 | / | 0.3µM* | ? | ? | 0.45µM* | ?
O=C(NCCc1ccccc1)Nc1ccc2c(c1)OCO2 | 14µM* | 11µM* | 2.5µM* | ? | 1.4µM* | ?
Cc1nnc(SCc2nc3ccccc3s2)n1N | / | 9.5µM* | 11% | 13µM* | -29% | ?
CCCc1nc2ccccc2c(C(=O)OCC(=O)N2CCc3ccccc32)c1CC | -51% | ? | -1% | -13% | -2% | 16µM*
Cc1cc(C(=O)CSc2nc3ccccc3[nH]2)c(C)n1C | 3.2µM* | 3.4µM* | 0.4µM* | ? | 0.45µM* | ?
Cc1cc(C)n(-c2cc(C(C)(C)C)nc3c(-c4ccc(Cl)cc4)cnn23)n1 | -7% | ? | -3% | 3% | 6% | 0%
CC(=O)Nc1c(C(=O)Nc2cccc(C)c2)nnn1-c1ccc(C)cc1 | 9% | 17µM* | / | / | / | /
COc1ccc2oc(=O)c(-c3nc4ccccc4o3)cc2c1 | ? | 5.4µM* | ? | ? | ? | ?
C/C(CC(=O)Nc1cc(C)ccn1)=N\NC(=O)c1ccc(C(C)(C)C)cc1 | / | 11µM* | 0% | 0% | 9% | 0%
O=C(Nc1ccc2c(c1)OCO2)O[C@@H]1C[C@H]2CCC(=O)N3CC[C@@H](C1)[C@@H]23 | / | -2% | 3% | -4% | 8% | ?
CC(C)c1nc2ccc(C(=O)NCc3ccccc3Br)cc2o1 | / | -12% | / | / | / | /
